FLuc counter: firefly luciferase modulation, counter-screen for miR-21 project; purified FLuc, Km substrates, luminescence inhibition; 6.9% of 360,000 active; P08659; Potency, µM (highest dose often 57.5 µM), hits mostly inhibitors; further: nearly all actives have a fitted effect of over 55% in size
Target sequence (P08659 whole entry, looked up): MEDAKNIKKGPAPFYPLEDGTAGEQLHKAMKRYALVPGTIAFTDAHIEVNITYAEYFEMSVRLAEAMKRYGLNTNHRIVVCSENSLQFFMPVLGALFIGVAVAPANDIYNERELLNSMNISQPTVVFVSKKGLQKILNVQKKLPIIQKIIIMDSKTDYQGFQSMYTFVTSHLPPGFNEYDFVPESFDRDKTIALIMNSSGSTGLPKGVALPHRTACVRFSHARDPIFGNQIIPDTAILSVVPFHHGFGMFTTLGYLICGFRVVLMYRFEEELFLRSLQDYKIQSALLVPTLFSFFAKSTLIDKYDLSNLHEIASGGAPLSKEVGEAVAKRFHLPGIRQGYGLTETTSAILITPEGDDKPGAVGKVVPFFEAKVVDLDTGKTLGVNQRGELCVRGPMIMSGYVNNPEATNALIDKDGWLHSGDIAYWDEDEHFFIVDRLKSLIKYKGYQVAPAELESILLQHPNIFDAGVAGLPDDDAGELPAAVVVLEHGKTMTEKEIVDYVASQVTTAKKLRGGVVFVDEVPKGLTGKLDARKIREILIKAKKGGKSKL
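Biochemical qHTS of compounds, final roughly 60 µM downward over six points, against 10 nM purified firefly luciferase using Km concentrations of substrates (10 uM D-luciferin, 10 uM ATP) in Tris acetate pH 7.5 buffer; luminescence output.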
ELG1 genotox: inducers of genotoxicity in HEK293T ELG1-luciferase cells | HEK293T ELG1-luciferase reporter, luminescence, 16 h | AID 504466 | 1.3% of 330,000 active | Potency, µM (highest dose often 46 µM), usual class: activators; further: nearly all actives have a fitted effect of over 60% in size
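HEK293T cells expressing luciferase-tagged ELG1 were treated with compound or DMSO for 16 hr at 37°C. Luciferase activity was then read after 30 min with ONE-Glo at room temperature; rising signal flags genetic stress.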
KinaseGlo FLuc: blocks Kinase-Glo luciferase, a counter-screen artifact; AID 1379; Kinase-Glo luciferase, ATP luminescence, 8 min; 0.28% of 200,000 active; Potency, µM (doses to about 38.3 µM), hits mostly inhibitors; Q27757; further: nearly all actives have a fitted effect of over 60% in size
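Compounds were added to a substrate mix at pH 7.2 (50 mM imidazole, 10 uM ATP, within the enzyme's linear range), followed by Kinase-Glo detection reagent; luminescence was measured after 8 minutes at ambient temperature.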
SMN2 splice up: increases expression of the SMN2 splice variant. HEK293 SMN2-luciferase splicing reporter, luminescence, 30-36 h. Potency, µM (top dose mostly 46.1 µM), hits mostly activators. 2.8% of 210,000 active. AID 1458; further: nearly all actives have a fitted effect of over 55% in size
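HEK293 cells carry an SMN2 minigene-luciferase reporter in which exon 7 inclusion puts luciferase in frame. Cells were seeded at 2000 cells/well, attached for 10-12 hours, then exposed to compounds for 30-36 hours at 37C before ONE-Glo luminescence.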
Rab9 prom act: Rab9 promoter activation | Potency, µM (titrated, usually from 9.22 µM), actives largely listed as activators | 2.8% of 320,000 active | Huh7 Rab9 promoter-luciferase reporter, luminescence, 24 h; further: nearly all actives have a fitted effect of over 60% in size
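Promoter activation is measured as luciferase luminescence in Huh7 cells stably transfected with a Rab9 promoter–luciferase construct, following 24 h compound exposure at 37 °C and 10 min reagent incubation at ambient temperature.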
NPC1 prom act: activators of NPC1 promoter; Potency, µM (highest dose often 9.22 µM), actives largely listed as activators; 2.4% of 320,000 active; Huh7 NPC1 promoter luciferase reporter, 24 h; further: nearly all actives have a fitted effect of over 60% in size
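Huh7 cells stably carrying NPC1 promoter–luciferase, plated in Opti-MEM with 10% FBS for 2 h, were exposed to compound in DMSO for 24 h at 37 °C; luciferase reagent was added for 10 min and luminescence read.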
A number is an active result; – = inactive; ? = inconclusive; · = not tested or not shown; [ ] = remark or other dose. An excerpt weighted towards active compounds, which were near 7.5% of everything screened. The call rests on the fitted dose curve; in most records, active means well fitted curve in the direction sought with a large enough effect; inconclusive means small, poorly fitted or top-dose-only effect, or another doubt; inactive means no such curve, though single readings can be large; an effect the other way counts as inactive or inconclusive.

SMILES	FLuc counter	ELG1 genotox	KinaseGlo FLuc	SMN2 splice up	Rab9 prom act	NPC1 prom act
O=S(=O)(Nc1ccccc1)c1ccc(-c2csnn2)cc1	–	–	·	·	–	–
CC1(C)NC(=O)N(CCC(=O)Nc2cc(C(F)(F)F)ccc2Cl)C1=O	·	–	·	·	·	·
O=C(Cc1ccccc1)Nc1ccc(NC(=O)Cc2ccccc2)c(Cl)c1	–	–	·	·	–	–
Fc1ccc2nc(Nc3ccccc3)sc2c1	7.6µM	?	–	16µM	2.2µM	2.8µM
O=C(O)c1ccc2c(c1)C(=O)N(CCc1c[nH]c3ccccc13)C2=O	16.9µM	?	·	·	3.16µM	2.51µM
COc1ccc(C(=O)OCCc2ccc(O)cc2)cc1	6.7µM	13µM	–	?	?	?
O=C1C(C=Nc2ccccc2)=C(O)c2ccccc21	0.536µM	?	12.6µM	15.8µM	1.58µM	3.16µM
CCc1cc2c(=O)n(-c3ccc(C)cc3)cnc2s1	11µM	?	–	3.2µM	2.5µM	4µM
COc1cccc(N2CCN(C(=O)CCn3nc(C)c(S(=O)(=O)N4CCCC4)c3C)CC2)c1	–	·	·	·	·	·
CC/C=C1/OC(=O)c2ccccc21	·	·	·	–	·	·
Cn1c(/N=C/c2cccs2)nc2ccccc21	1.1µM	–	?	–	–	–
Cc1ccc(NC(=O)c2ccc(OC(=O)COc3cccc(Cl)c3)cc2)cc1	?	?	–	25.1µM	2.82µM	2.82µM
Cc1cc(=O)n(CC(=O)N2CCN(c3ccc(F)cc3)CC2)c2c1c(C)nn2C	–	·	·	·	·	·
Cc1ccc(-n2cccc2/C=C2/C(=N)N3C(=NC2=O)SN=C3S(C)(=O)=O)cc1Cl	–	–	–	–	–	–
CCC(C)(C)c1ccc(Oc2cccc(C(=O)O)c2)cc1	?	–	–[7.66 µM]	–[9.22 µM]	?	1.8µM
FC(F)(F)c1cnc2c(-c3ccc(Cl)cc3Cl)noc2c1	–	–	–	–	–	–
O=C(NCCc1cscn1)C1CCC(=O)N(Cc2ccc(Cl)cc2)C1 (stereo not given)	3µM	?	·	·	?	?
CCCCc1ccc(/C=C2\C(=O)c3ccccc3C(O)=C2C(=O)OCC)cc1	11µM	–	–	–	–	–
CCOc1ccc(N(CC(=O)Nc2ccc(C)c(C)c2)S(C)(=O)=O)cc1	10.7µM	?	·	·	?	2.82µM
COc1cccc(/C=C2\SC(=O)N(CC(=O)NC3CCS(=O)(=O)C3)C2=O)c1 (stereo not given)	16.9µM	–	·	·	–	–
COc1cc(C)ccc1OCCCOc1c(Cl)cccc1Cl	–	–	–	–	–	–
Clc1ccc(Cn2nc(-c3ccccc3)nc2-c2ccccc2)cc1	15µM	–	–	?	–	–
CC(/C=N/N1CCN(c2ccccc2)CC1)=C\c1ccco1	2.39µM	?	7.94µM	14.1µM	?	2µM
CC(=O)c1cccc(OCc2cc(C(=O)NCc3nc(C)c(C)s3)no2)c1	17µM	?	·	·	?	?
C/C(=N\NC(=O)c1ccncc1)c1cccc(NC(=O)c2ccc(C(C)(C)C)cc2)c1	0.12µM	–	·	·	2µM	1.4µM
SMILES	FLuc counter	ELG1 genotox	KinaseGlo FLuc	SMN2 splice up	Rab9 prom act	NPC1 prom act
Cc1nnc(Nc2ccc3c(c2)OCO3)c2ccccc12	15µM	?	–	–	?	?
Cc1cc(=O)oc2cc(OC(C)C(=O)NC3(C#N)CCCCC3)ccc12 (stereo not given)	–	–	·	·	–	–
C/C(=N\Nc1ccccn1)c1ccc(S(=O)(=O)NCc2ccco2)cc1	?	–	–	–	–	–
O=C(c1cnccn1)N1CCC2(CC1)CN(Cc1cc(C(F)(F)F)cc(C(F)(F)F)c1)C2	·	·	–	–	·	·
Cc1ccc2nc(-c3ccccc3)cc(C(=O)N3CCN(c4ccccc4O)CC3)c2c1	13µM	–	·	·	–	–
CCOC(=O)c1sc2nc(N3CCOCC3)c3c(c2c1N)CC(C(C)C)OC3 (stereo not given)	–	–	–	·	–	–
COc1ccccc1-c1cc(C(=O)NCCN2CCOCC2)no1	–	–	–	–	–	–
O=C(COc1ccc(F)cc1)Nc1nccs1	7.6µM	?	?	11µM	1µM	2µM
Cc1cc2oc(C(=O)Nc3nonc3C)c(C)c2cc1Cl	–	?	·	·	3.5µM	?
C(=N\Nc1nc2ccccc2[nH]1)/c1ccc2c(c1)OCO2	7.57µM	?	–	12.6µM	2µM	1.58µM
O=C(COc1ccc(Cl)cc1)c1ccc(O)cc1O	8.5µM	?	·	·	?	–
Cc1ccc(C)c(NC(=O)CCc2c(C)nn(-c3ccc(N4CCCCC4)nn3)c2C)c1	?	–[9.26 µM]	·	·	–	–
O=C(COc1ccc(Cl)cc1)NCC(c1ccco1)S(=O)(=O)c1ccccc1 (stereo not given)	–	·	·	·	·	·
O=C(CSc1ncccc1-c1nc2ccccc2[nH]1)Nc1ccc2c(c1)OCCO2	27µM	–	–	–[1.84 µM]	–	–
COc1ccc(N(CC(=O)Nc2cccc(Cl)c2)S(=O)(=O)c2c(C)[nH]c(=O)[nH]c2=O)cc1	?	·	·	–	·	·
Cc1ccc2c(c1)c1c(c(=O)n(-c3cccc(Cl)c3)c(=O)n1CC(=O)N1CCCC1)n2C	–	·	·	·	·	·
CC1(C)CNC(=O)c2sc(N3CCCCC3)nc2C1	15µM	?	–	–	–	–
Cn1c(-c2ccccc2)cnc1SCC(=O)N1CCCc2ccccc21	?	–	–	–[1.84 µM]	–	–
O=C(Nc1ccc2c(c1)OCO2)c1ccc(Cl)cc1Cl	–	–	·	·	–	–
O=C(Nc1nc2ccc(F)cc2s1)Oc1ccccc1	–	–	·	·	–	–
CC(C)=NOC(=O)c1ccc(-c2ccccc2)cc1	8.5µM	–	–	?	–	–
Cc1ccc2oc(-c3ccc(C)c(NC(=O)/C=C/c4ccc(Cl)cc4)c3)nc2c1	12µM	·	·	–	·	·
CC(C)NC(=O)c1ccc(COc2ccc(C(C)(C)C)cc2)o1	?	–	·	·	–	?
Cc1ccc(CSCC(=O)Nc2ccccc2C(=O)O)cc1	12µM	–	·	·	2.8µM	3.5µM
COc1ccc(NC(=O)CCc2nc3c(C)nn(-c4ccc(C)cc4)c3n(C)c2=O)c(OC)c1	–	·	·	·	·	·
SMILES	FLuc counter	ELG1 genotox	KinaseGlo FLuc	SMN2 splice up	Rab9 prom act	NPC1 prom act
COc1ccccc1C1=NC(c2ccc(C)cc2)N=C1C (stereo not given)	15µM	–	–	?	?	?
CC(=O)N1N=C(c2cccc(Cl)c2)OC1c1ccc(C(C)C)cc1 (stereo not given)	24µM	18µM	–	–	–	–
O=C(Cc1ccc(S(=O)(=O)N2CCOCC2)s1)OCc1ccc(Cl)cc1	–	–	·	·	–	–
COc1ccsc1C(=O)NCCN1CCOCC1	–	–	·	·	–	–
COc1ccc(-c2cc(C(=O)NC3CCCC3)no2)cc1	2.1µM	3.7µM	·	·	1.8µM	0.79µM
CN(C)c1ncc2ncc(=O)n(Cc3cccs3)c2n1	·	·	–	–	·	·

Bioassay records deposited in PubChem by National Center for Advancing Translational Sciences (NCATS).
